CHX counter: Cycloheximide Counterscreen for Small Molecule Inhibitors of Shiga Toxin. AID 2314, 2010. 300,000 compounds, 12% hits. cell reporter, cycloheximide protein synthesis inhibition counterscreen. max response, %; in the data active = max response mostly above about 13%, no sharp cut-off; inactive = mostly below about 14%; note: read at 38.3 µM for the half of the compounds with a filed dose; 0% is about no effect
Sm TGR block: qHTS Assay for the Inhibitors of Schistosoma Mansoni Peroxiredoxins; purified TGR, DTNB reduction, TNB absorbance 405 nm; Potency, µM (top dose mostly 114 µM), without a hit: at the highest dose activity change, negative = inhibition, actives largely listed as inhibitors; 360,000 compounds, 3% hits; AID 485364, 2010; note: potency is the fitted concentration of half-maximal effect; % is set by controls: 0 for no effect and ±100 for the full control effect; nearly all actives have a fitted effect of over 60% in size
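First, TGR (20 nM dispensed) and NADPH were mixed with compound. Second, a 15 min room-temperature incubation followed. Third, further NADPH and then DTNB were added to start the reaction. Finally, TNB absorbance was monitored kinetically.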
Tb PYK inh: qHTS of Trypanosoma Brucei Inhibitors. 410,000 compounds, 0.12% hits. AID 624173, 2012. Potency, µM (highest dose often 76.8 µM), inactives show at the highest dose activity, negative = inhibition, hits mostly inhibitors. pyruvate kinase (Trypanosoma brucei), Q57TT1. TbPYK enzyme, Kinase-Glo Plus ATP luminescence, 45 min; note: potency is the fitted concentration of half-maximal effect; % is set by controls: 0 for no effect and ±100 for the full control effect; nearly all actives have a fitted effect of over 50% in size
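T. brucei PYK with substrate was exposed to pin-transferred compounds across a concentration series, then started with 130 uM ADP (final). After 45 min at room temperature, Kinase-Glo Plus luminescence was read, normalized and curve-fitted.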
Giardia FBPA inh: qHTS Assay for Inhibitors of Fructose-1,6-bisphosphate Aldolase from Giardia Lamblia; A8B2U2; purified Giardia FBPA; Potency, µM (top dose mostly 59.6 µM), for the others: at the top dose activity, negative = inhibition, actives largely listed as inhibitors; 290,000 compounds, 0.71% hits; note: potency is the fitted concentration of half-maximal effect; % is set by controls: 0 for no effect and ±100 for the full control effect; nearly all actives have a fitted effect of over 55% in size
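40 nM FBPA preincubated 10 min at RT with compound (up to 57.5 uM final), then substrate plus GAPDH/TPI/NAD/arsenate coupling and diaphorase/resazurin added. Fluorescence read after 20 min at RT, 525/598 nm.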
Shiga toxin inh: A qHTS for Small Molecule Inhibitors of Shiga Toxin. Vero cells, Shiga toxin protein synthesis inhibition reporter. inhibition, % at 38.7 µM. 290,000 compounds, 9.2% hits. AID 2315, 2010; in the data active = inhibition mostly above about 28%, no sharp cut-off; inactive = mostly below about 43%; note: 0% is about no effect
LmPK inhibitor: qHTS Assay for Inhibitors of Leishmania Mexicana Pyruvate Kinase (LmPK). Potency, µM (doses to about 57.5 µM), for inactives: at the highest dose activity change, negative = inhibition, most hits filed as inhibitors. purified LmPK, Kinase-Glo ATP luminescence, 1 h. Q27686. 290,000 compounds, 0.37% hits; note: potency is the fitted concentration of half-maximal effect; % is set by controls: 0 for no effect and ±100 for the full control effect
Target sequence (Q27686 whole entry, looked up): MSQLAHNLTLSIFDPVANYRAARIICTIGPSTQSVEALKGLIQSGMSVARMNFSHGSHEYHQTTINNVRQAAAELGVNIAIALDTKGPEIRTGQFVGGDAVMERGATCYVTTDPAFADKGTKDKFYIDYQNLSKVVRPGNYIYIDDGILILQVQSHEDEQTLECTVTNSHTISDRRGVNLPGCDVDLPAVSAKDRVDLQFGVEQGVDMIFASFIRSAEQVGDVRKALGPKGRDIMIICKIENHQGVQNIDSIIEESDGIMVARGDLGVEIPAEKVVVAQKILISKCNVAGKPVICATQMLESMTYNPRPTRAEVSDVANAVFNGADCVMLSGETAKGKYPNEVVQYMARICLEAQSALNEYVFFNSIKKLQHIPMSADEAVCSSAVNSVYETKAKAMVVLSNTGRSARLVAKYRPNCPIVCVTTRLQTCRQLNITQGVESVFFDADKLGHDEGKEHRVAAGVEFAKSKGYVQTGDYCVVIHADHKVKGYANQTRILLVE
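ATP generated from ADP (0.1 mM) and PEP (0.5 mM) by 0.1 nM LmPK over 1 h at room temperature (pH 7.2 imidazole buffer) was detected by coupled luciferase luminescence. Values were normalized to uninhibited and no-enzyme wells.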
The depositor's hits bear a star; ? = inconclusive; / = not tested or not shown; [ ] = another dose, or the depositor's remark. The sample as a whole holds a higher share of hits than the screen did. Unless noted, calls come from the whole dose curve; as a rule, active = well fitted curve in the direction sought with a large enough effect; inconclusive = small, poorly fitted or top-dose-only effect, or another doubt; inactive = no such curve, though single readings can be large; an effect the other way counts as inactive or inconclusive.

SMILES | CHX counter | Sm TGR block | Tb PYK inh | Giardia FBPA inh | Shiga toxin inh | LmPK inhibitor
Cc1cc(C)cc(NC(=O)NCc2noc3ccccc23)c1 | / | 2% | -4% | / | / | /
Cc1ccc(S(=O)(=O)N2C[C@@H]3CCCC[C@@H]3[C@@H](C)[C@H]2c2cn(Cc3ccccc3)c3ncccc23)cc1 | / | / | 2% | / | / | /
O=C(Nc1cc(F)ccc1F)c1ccc(CN2CC(=O)N3CCCCC3C2=O)cc1 (stereo not drawn) | / | 0% | -9% | / | / | /
COc1cccc(NC(=O)C(C)SCc2ccccc2)c1 (stereo not drawn) | 23* | / | 0% | -2% | 44* | 1%
Cc1cccc(NC(=O)CN(C)S(=O)(=O)c2cccs2)c1 | 15* | -9% | -4% | -5% | 101* | -6%
CCOc1ccc(-c2n[nH]c(=S)c3ccccc23)cc1 | -4 | 2% | -18% | 24% | -5 | -1%
CC(=O)[C@@H]1[C@H]2[C@H](C(=O)[C@H]3OC[C@@H]2O3)[C@H]2C=Cc3ccccc3N21 | / | / | / | 22µM* | / | /
N#Cc1cc(Sc2ccccn2)c([N+](=O)[O-])cc1C#N | 8 | 35µM* | 6% | ? | -10 | 5%
CCN(CC)c1ccc(C(=O)Nc2cccc(F)c2)cc1 | 28* | 4% | 2% | -2% | 42 | 1%
O=C(COC(=O)c1cccs1)NCc1ccccc1 | 25* | -21%[11.4 µM] | -3% | 1% | 38 | -1%
NS(=O)(=O)c1cc2c(cc1C(F)(F)F)N[C@H](Cc1ccccc1)NS2(=O)=O | / | / | 4%[33.2 µM] | 1%[21.7 µM] | / | /
COc1ccc(-c2noc(Cc3ccccc3OC)n2)cc1 | 23 | 0% | -3% | 1% | 44 | 2%
CC(=O)c1cccc(NC(=O)c2cccc(S(=O)(=O)N(C)C)c2)c1 | 13* | -16% | -18% | -5% | 8 | 4%
Cc1ccc(NC(=O)CN2C(=O)N/C(=C/c3ccccc3OCc3cccc(C(=O)O)c3)C2=O)cc1 | 43* | -18% | -4% | 15% | 48* | 3%
COc1cccc(NC(=O)Cn2c(-c3nonc3N)nc3ccccc32)c1 | / | -5% | 3% | / | / | /
CC1COCC(C)N1C1=C(Cl)C(=O)c2ccccc2C1=O (stereo not drawn) | / | / | 22µM* | / | / | /
Cc1cc(C)c(NC(=O)C2CC3CCC2C3)c(C)c1 (stereo not drawn) | 15* | 15% | 1% | -3% | 33 | 3%
Cc1cccc(C(=O)OCC(=O)NC(=O)NC2CCCCC2)c1 | / | / | -7% | / | / | /
NC(=O)c1ccccc1OCc1nc2ccccc2s1 | 34* | 2% | -1% | / | 97* | -13%
COc1cc(C2c3c(n[nH]c3C)C(=O)N2c2ccc(C)cc2)ccc1O (stereo not drawn) | 1 | ? | 0% | 3% | -5 | 0%
O=C(O)C=C(Br)Br | -1 | 50µM* | 3% | 26% | 15 | -5%
O=C(Nc1ccc(F)cc1)c1ccc(Br)c(S(=O)(=O)N2CCOCC2)c1 | 8 | -4% | -8% | -1% | 28 | 5%
O=C(O)c1ccc(NC(=S)NC(=O)c2cncc(Br)c2)cc1 | -4 | 11µM* | -4% | ? | 12 | -2%
Cc1cnc(CNc2ncnc3ccc(-c4c(C)noc4C)cc23)cn1 | / | / | / | 0% | / | /
CO[C@@H]1COC(=O)[C@H]2CCCN2C(=O)[C@@H](C)COC(=O)[C@H](COCc2ccccc2)NC(=O)C/C=C\[C@H]1C | / | / | / | 7%[12.9 µM] | / | /
